# Assay outcomes from PubChem.
# Only a selection was taken, and hits are over-represented in it overall.
# PL biosyn Enam = phospholipid synthesis inhibitors, CHO cells, primary screen, ZR-82 cells, Enamine library, screen 3 | ZR-82 CHO cells, pyrene fatty acid UV survival, CellTiter Blue; peroxisome-deficient CHO-K1 mutant line; plus DGAT-1, DGAT-2 and ACAT inhibitors | calls only at 10 µM | 20,000 tested, 0.4% active;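 active = cell survival signal 2 SD away from solvent-only control wells, confirmed on one or two retests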;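 note: 3 h compound exposure then viability read about one day after UV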
# Calls only; - = inactive; + = active, no number.
SMILES,PL biosyn Enam
CCOC(=O)c1sc(N=Nc2c(O)[nH]c(=S)[nH]c2=O)c(C(=O)OCC)c1C,-
O=C(OC1c2ccccc2-c2ccccc21)C1COc2ccccc2O1 (configuration not stated),-
c1ccc(-c2nnc(-c3ccc4c(c3)OCO4)nc2-c2ccccc2)cc1,-
CC1(C)C2CC=C(/C=N/n3c(-c4ccc(OC(F)F)cc4)n[nH]c3=S)C1C2 (configuration not stated),-
Cn1cccc1C=C(c1nc2ccccc2s1)c1nc2ccccc2s1,+
O=S(=O)(c1cc(Cl)cc(Cl)c1)N1CCc2ccccc21,-
NC(=O)COC(=O)c1ccc(-c2ccc(C(=O)OCC(N)=O)s2)s1,-
C(=N\N(c1ccccc1)c1ccccc1)/c1cn(-c2ccccc2)nc1-c1cc2ccccc2o1,-
C=CCN(C(=O)C1CC(=O)N(C2CCCC2)C1)c1nc2c(s1)CCCC2 (configuration not stated),-
Nc1nc(-c2ccccc2)c(N=Nc2ccc3c(c2)OCCO3)s1,+
Oc1ccc(/C=N/N=C/C2=C(N3CCOCC3)C(=C\c3ccccc3)/CC2)c(O)c1,-
Cn1/c(=N/N=C/c2cn(-c3ccccc3)nc2-c2cc3ccccc3o2)sc2ccccc21,-
Cc1cc(C(C)(C)C)cc(C)c1CSc1nc(=S)c2ccccc2[nH]1,-
O=C(Cn1cnc2sccc2c1=O)NCc1ccco1,-
CCC1=C(c2ccccc2)Oc2ccccc2C1C#Cc1ccccc1 (configuration not stated),-
NC1=NC(c2cc(Cl)cc(Cl)c2O)n2c(nc3ccccc32)N1 (configuration not stated),-
CN(Cc1ccccc1)c1nnc(-c2ccc(F)c(F)c2)c2ccccc12,-
CCCc1cc(=O)oc2cc(OC(C)C(C)=O)c(Cl)cc12 (configuration not stated),-
Cc1[nH]c2ccccc2c1N=Nc1ccc(F)cc1,+
O=C(COC(=O)Cn1cc(C(F)(F)F)ccc1=O)NC1CCS(=O)(=O)C1 (configuration not stated),-
Cc1cc(C(C)(C)C)cc(C)c1C[n+]1ccc2ccccc2c1,+
Cc1nc(N)sc1C,-
CCOC(=O)c1sc(N=Nc2[nH]c(C)c(C(=O)OCC)c2C)c(C(=O)OCC)c1C,+
O=C1CCCC(O)=C1N=Nc1ccc2c(c1)OCO2,-
Nc1nc(-c2ccccc2)c(N=Nc2ccc3c(c2)OCO3)s1,+
SMILES,PL biosyn Enam
Cc1cc(O)c(C=Nc2ccc(Br)cc2)c(=O)o1,-
Cn1c(=O)c2c(ncn2CC(=O)Nc2nnc(C3CC3)s2)n(C)c1=O,-
Cc1[nH]c2ccccc2c1N=Nc1ccccc1F,-
CSc1ccc(/C=N/NS(=O)(=O)c2cc(C)ccc2C)cc1,-
CS/C(N)=N/N=C(\C)c1ccccc1,-
FC(F)(F)c1c2c(nc3[nH]c4ccccc4c13)-c1ccccc1CC2,-
NC(=O)c1c(NC(=O)COC(=O)C23CC4CC(CC(Br)(C4)C2)C3)sc2c1CCC2,-
CCCCN(CC)c1ncnc2sc(C)c(C)c12,-
O=C1Nc2ccccc2/C1=N\N=C\C1=C(N2CCOCC2)C(=C\c2ccccc2)/CC1,+
CCOC(=O)c1c(N=CN(C)C)sc(C(=O)OC)c1C,-
CN=c1sc(C(=O)NC)c(C)n1C,-
Cc1cc(C(C)(C)C)cc(C)c1CSc1ncnc2ccccc12,-
CC(C)(C)c1ccc(-c2n[nH]c(=S)n2/N=C/c2cc(Br)ccc2O)cc1,-
CN(C)CCCNc1nc(-c2cccs2)nc2sc3c(c12)CCCC3,-
c1cnc2c(Oc3ncnc4c3oc3ccccc34)cccc2c1,-
Cc1cc(CSc2ccc(S(=O)(=O)N3CCOCC3)cn2)no1,-
FC(F)n1c(=S)n(C(F)F)c2ccccc21,-
C(=C(c1nc2ccccc2s1)c1nc2ccccc2s1)c1ccc(-c2ccccc2)cc1,-
CN=c1scc(-c2ccc(OC(F)F)cc2)n1/N=C/c1cc(OC)c(O)c(OC)c1,-
S=C(NNc1ccnc2cc(Cl)ccc12)Nc1ccc(Cl)cc1Cl,+
Clc1ccc(C2=CC(c3ccc(Cl)cc3Cl)n3ncnc3N2)cc1 (configuration not stated),-
C(=C\c1cn(-c2ccccc2)nc1-c1cc2ccccc2o1)/c1nc2ccccc2s1,+
Nc1nc(N)nc(CSc2nc(-c3ccc(Br)cc3)nc3ccccc23)n1,-
Brc1cc(Br)c2cccnc2c1OCc1nc2ccccc2s1,-
CN=c1scc(-c2ccc(F)cc2)n1/N=C(\C)c1ccc(O)cc1O,-
SMILES,PL biosyn Enam
S=C(NCCN1CCOCC1)NNC(=S)NC1CCCCC1,-
FC(F)Sc1nc(-c2ccccc2)c(-c2ccccc2)n1C(F)F,-
Fc1ccc(NC(=S)Nc2ccc(Cl)c(C(F)(F)F)c2)cc1Cl,-
Cc1nc2nc(=S)[nH]n2c(C)c1CC(=O)O,-
O=S(=O)(Nc1ccc2c(c1)CCC2)c1ccc(F)cc1,-
C(=C(c1nc2ccccc2s1)c1nc2ccccc2s1)c1cccs1,-
O=S(=O)(Nc1ccc2c(c1)OCCO2)c1ccc2c(c1)CCCC2,-
CCN(CC)P(/C=C1/N(C)c2ccccc2C1(C)C)(=Nc1ccc(C)cc1C)c1ccccc1 (configuration not stated),+
CN(C)c1ccc(/C=N/n2c(-c3ccc(-c4ccccc4)cc3)csc2=Nc2ccccc2C(F)(F)F)cc1,-
COc1ccc(S(=O)(=O)NC(C)(C)C)cc1N(C)S(C)(=O)=O,-
Cc1[nH]c2ccccc2c1N=Nc1c(C)n(C)n(-c2ccccc2)c1=O,-
Cc1nc(N)sc1N=Nc1ccc(Br)cc1,+
FC(F)(F)c1cc(NC(=S)Nc2ccc(Cl)c(Cl)c2)ccc1Cl,+
Cc1[nH]c2ccccc2c1C=C(c1nc2ccccc2s1)c1nc2ccccc2s1,-
C=CCn1c(=O)n(CC=C)c(=O)n(CC(=O)NC(C)COC)c1=O (configuration not stated),-
S=C(NNc1ccnc2cc(Cl)ccc12)NC1CCCCC1,-
c1ccc2cc(OCc3nc4ccccc4s3)ccc2c1,+
Nc1[nH]c(=O)[nH]c(=O)c1N=Nc1ccc2c(c1)OCCO2,-
CN=c1scc(-c2ccc(OC(F)F)cc2)n1/N=C(\C)c1ccc(O)cc1O,+
Cc1[nH]c2ccccc2c1N=Nc1ccc2c(c1)OCO2,+
Oc1ccc2ccccc2c1N=Nc1ncn[nH]1,-
COCCn1c(C)cc(/C=C2\SC(=S)N(Cc3ccco3)C2=O)c1C,-
S=C(NN=C1C2CC3CC(C2)CC1C3)Nc1ccc(Cl)c(Cl)c1,-
C(=N\Nc1ccc(N2CCOCC2)nn1)/C1=C(N2CCOCC2)C(=C/c2ccccc2)/CC1,-
FC(F)n1c(-c2ccccc2)c(-c2ccccc2)n(C(F)F)c1=S,+
SMILES,PL biosyn Enam
CN1/C(=C\P(=Nc2cccc3ccccc23)(Oc2cccc3ccccc23)c2ccccc2)C(C)(C)c2ccccc21 (configuration not stated),-
CCN(CC)S(=O)(=O)c1ccc(N=Nc2sc(N)nc2C)cc1,-
O=S(=O)(Nc1ccc2c(c1)CCC2)c1ccc(Br)cc1,+
CCOC(=O)Cc1n[nH]c(=S)n1C1CCCCC1,-
Cc1ccc(NP(=O)(/C=C2\N(C)c3ccccc3C2(C)C)c2ccccc2)cc1C (configuration not stated),-
c1ccc2cc(OCc3nc4ccccc4[nH]3)ccc2c1,-
Oc1c(N=Nc2ccc3c(c2)OCO3)sc2ccccc12,-
O=C(NNc1ccnc2cc(Cl)ccc12)c1ccc(=O)[nH]n1,-
c1cc2c(cc1-c1csc(N3CCOCC3)n1)OCCO2,-
